Consider 22 compounds from PubChem BioAssay (Tox21).

Where “and” joins values, the source holds several entries; their conditions need not be identical. Identical values can stand only once. Results filed as inconclusive are left out. Some compounds were tested as several samples or in several runs, with calls that do not always agree. Calls of active or inactive are those of the source. Unless noted, calls follow the shape of the dose curve; as a rule, active = well fitted curve in the direction sought with a large enough effect in the repeat runs; inconclusive = weak or mixed curves; inactive = no such curve, though single readings can be large; an effect the other way counts as inactive or inconclusive.

Assay [1] can be described thus: qHTS assay for small molecules that induce genotoxicity in human embryonic kidney cells expressing luciferase-tagged ATAD5 (AID 651632). Also: nearly all actives have a fitted effect of over 15% in size. Also: potency is read from the fitted curve at half-maximal effect. Particulars: HEK293T ATAD5-luciferase induction, 16 h; series mostly up to 83.3 µM. An outline of the steps:
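Increased luciferase signal from ATAD5-tagged reporter cells indicates DNA-damage-driven ATAD5 induction. HEK293T cells are treated for 16 hr at 37C before detection with Amplite.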

Assay [2] is described as follows: qHTS assay for small molecule agonists of the p53 signaling pathway - cell viability (AID 651633; calls by dose curve; also: nearly all actives have a fitted effect of over 30% in size; also: potency is read from the fitted curve at half-maximal effect). Particulars: p53RE-bla HCT-116 viability, ATP luminescence, 16 h; series mostly up to 83.3 µM. An outline of the steps:
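Viability counter-read: CellTiter-Glo luminescence (30 min, room temperature) in the same p53RE-bla plates. These plates had been exposed to compounds for 16 h at 37 C.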
Background: In qHTS, concentration-response curves come from the screen itself.

Assay [3] in a line: qHTS assay for small molecules that induce genotoxicity in human embryonic kidney cells expressing luciferase-tagged ATAD5 - cell viability (AID 651634; calls by dose curve; also: nearly all actives have a fitted effect of over 25% in size; also: potency is read from the fitted curve at half-maximal effect). Particulars: HEK293T ATAD5-luc cells viability, CellTiter-Fluor, 15.5 h; series mostly up to 83.3 µM. An outline of the steps: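 Cytotoxicity counterscreen in HEK293T cells bearing an ATAD5-luciferase reporter: live-cell protease activity measured by CellTiter-Fluor fluorescence after 15.5 hr compound exposure.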

Assay [4] can be described thus: qHTS assay for small molecule disruptors of the mitochondrial membrane potential (AID 720635). Also: potency is read from the fitted curve at half-maximal effect. Particulars: HepG2 mitochondrial membrane potential, Mito-MPS dye ratio; series mostly up to 83.2 µM. An outline of the steps: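 Mitochondrial membrane potential tracked with Mito-MPS dye, red aggregates (ex 540/em 590 nm) against green monomers (ex 490/em 535 nm). Compound treatment 1 hr at 37C, dye 30 min in HepG2.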

The nature of assay [5]: qHTS assay to test for compound auto fluorescence at 590 nm (red) in HepG2 cells (AID 720674). Particulars: HepG2 autofluorescence, red 540/590 nm, 1 h; series mostly up to 91.3 µM. An outline of the steps:
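Red autofluorescence (Ex/Em 540/590 nm, Rose Bengal sodium equivalents) was measured in HepG2 cells, 2,000 per well in MEM plus 10% FBS, plated overnight at 37 C. Readings were taken 1 hr after adding 23 nL compound or DMSO, at 37 C and 5% CO2.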

A short description of assay [6]: qHTS assay to test for compound auto fluorescence at 535 nm (green) in HepG2 cells (AID 720675). Particulars: green autofluorescence 485/535 nm, 1 h; series mostly up to 91.3 µM.
A short description of assay [7]: qHTS assay to test for compound auto fluorescence at 460 nm (blue) in HEK293 cells (AID 720678). Particulars: blue autofluorescence 405/460 nm; series mostly up to 91.3 µM. The essentials: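 HEK293 cells (2,000 per well, medium with 10% dialyzed FBS) attached for 4-5 hr at 37C, then received compound and stood overnight at 37C, 5% CO2. Blue fluorescence was read at Ex/Em 405/460 nm and expressed relative to triamterene.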

The nature of assay [8]: qHTS assay to test for compound auto fluorescence at 590 nm (red) in HEK293 cells (AID 720679). Particulars: red autofluorescence 540/590 nm; series mostly up to 91.3 µM. The essentials: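 HEK293 cells (2,000/well, medium with 10% dialyzed FBS) attached for 4-5 hr at 37C, received 23 nL compound and were incubated overnight at 37C, 5% CO2. Red fluorescence was then read at 540/590nm Ex/Em, referenced to Rose Bengal sodium.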

Assay [9] in a line: qHTS assay for small molecule disruptors of the mitochondrial membrane potential - cell viability (AID 720634; calls by dose curve;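 also: human HepG2 liver cancer cells; nearly all actives have a fitted effect of over 20% in size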). Particulars: HepG2 viability, ATP luminescence (CellTiter-Glo), 1 h; series mostly up to 83.2 µM. An outline of the steps:
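After overnight attachment at 37 C, HepG2 cells received compound or DMSO vehicle for 1 hr. Viability is then taken from ATP-driven luminescence following a 30 min room-temperature CellTiter-Glo step.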

Take `CCCc1c(OCCCCc2nn[nH]n2)ccc(C(C)=O)c1O`: the Potency entry in assay [1], in assay [3], in assay [5], in assay [6] and in [8] was “inactive” each time. Also, the Potency is 26.6 µM (active) and inactive in assay [2]; 26.6 µM (active) in [4]. The compound was classed as inactive in assay [7].

As for `Nc1ccc(Nc2ccccc2)cc1`, the Potency result in [1], in assay [2], in assay [5], in assay [6] and in [8] was “inactive” in each case. Further, in [4], the Potency is 1.35 µM (active) and inactive. In [7], the compound was classed as inactive.

As to `O=C(COc1ccc(Cl)cc1)N1CCN(Cc2ccc3c(c2)OCO3)CC1`, the Potency entry in assay [1], in assay [2], in assay [3], in assay [9], in assay [4] and in [5] was “inactive” in each case. Further, the Potency result in [6] and in assay [8] was “inactive” in each case. The outcome in assay [7] was inactive.

As to `CCCCC/C=C/C=C/C=O`, the Potency result in assay [1], in assay [9], in assay [5] and in assay [8] was “inactive” throughout. Besides, the Potency in assay [2] was 54 µM (active); in [4] it was 60.6 µM (active) and 54.5 µM (active). For the same compound, in assay [7], the compound was called inactive.

Consider `CN(C)C(=N)N=C(N)N`, for which the Potency entry in assay [2], in [3], in assay [9], in assay [4], in assay [5] and in assay [6] was “inactive” each time. In assay [8], the Potency result is “inactive”. In addition, in assay [7], the call was inactive.

With `COC(=O)Nc1nc2ccc(S(=O)c3ccccc3)cc2[nH]1` (stereo unspecified), the Potency result in assay [1], in [2], in [3], in [4], in assay [5] and in assay [6] was “inactive” each time. Further, the Potency result in [8] was “inactive”. For the same compound, the compound was classed as inactive in assay [7].

Consider `O=C(c1ccccc1)c1ccccc1O`, for which the Potency result in assay [1], in assay [3], in assay [9], in assay [5], in [6] and in assay [8] was “inactive” in each case. In addition, the Potency entry in assay [4] was “inactive and 61.1 µM (active)”. Moreover, the result in [7] was inactive.

On to `COc1c(Cl)c(Cl)c(Cl)c(Cl)c1Cl`, for which the Potency entry in assay [1], in assay [2], in [9], in assay [5], in assay [6] and in assay [8] was “inactive” throughout. Moreover, in [7], the outcome was inactive.

In the case of `O=c1oc(=O)c2cc3c(=O)oc(=O)c3cc12`, the Potency result in assay [1], in assay [3], in assay [4], in [5], in assay [6] and in assay [8] was “inactive” each time. Further, the call in assay [7] was inactive.

As to `COc1cc([C@@H]2c3cc4c(cc3[C@H](O)[C@H]3COC(=O)[C@H]23)OCO4)cc(OC)c1OC`, the Potency result in assay [2], in [3], in assay [9], in assay [5], in assay [6] and in [8] was “inactive” throughout. Besides, in assay [4], the Potency was 150 nM (active) and 76.9 nM (active). Also, the compound was called inactive in [7].

Take `c1ccc(Nc2ccccc2)cc1`: the Potency entry in assay [1], in assay [2], in [3], in assay [9], in [5] and in assay [6] was “inactive” in each case. For the same compound, the Potency entry in [8] is “inactive”. Also, the Potency in assay [4] is 61.1 µM (active) and 19.3 µM (active). Also, the outcome in assay [7] was inactive.

Consider `Clc1nc(Cl)c(Cl)c(Cl)c1Cl`, for which the Potency result in assay [1], in assay [2], in [9], in assay [5], in assay [6] and in assay [8] was “inactive” throughout. Also, the compound was classed as inactive in assay [7].

As to `CC1=CC2C3CC(C=C3C)C2C1` (stereo unspecified), the Potency entry in assay [1], in assay [2], in [3], in [9], in assay [4] and in [5] was “inactive” each time. Besides, the Potency entry in assay [6] and in assay [8] was “inactive” in each case. The compound was classed as inactive in assay [7].

As for `CCCCC(CC)COCC1CO1` (stereo unspecified), the Potency entry in assay [1], in assay [2], in assay [3], in assay [4], in [5] and in assay [6] was “inactive” each time. Further, the Potency result in assay [8] was “inactive”. Also, in assay [7], the compound was classed as inactive.

`O=C(/C=C/C=C/c1ccc2c(c1)OCO2)N1CCCCC1`: in assay [1], the Potency is 10.9 µM (active). In addition, the Potency result in assay [2], in [9], in [5] and in assay [8] was “inactive” in each case. Also, the call in assay [7] was inactive.

Regarding `Cc1ccc(C(=O)c2cc(O)c(O)c([N+](=O)[O-])c2)cc1`, the Potency result in assay [1], in assay [5], in assay [6] and in assay [8] was “inactive” in each case. In addition, the Potency in assay [2] is 23.7 µM (active) and 54.5 µM (active); in assay [3], 30.6 µM (active); in assay [4], 26.6 µM (active) and 4.86 µM (active). The result in assay [7] was inactive.

For the compound `O=[N+]([O-])c1ccc2c(c1)Cc1ccccc1-2`, the Potency result in assay [1], in assay [2], in assay [3], in [5], in assay [6] and in assay [8] was “inactive” throughout. Also, the compound was called inactive in assay [7].

On to `Oc1ccc(O)cc1`, for which the Potency entry in [1], in [3], in assay [9], in assay [4], in [5] and in assay [6] was “inactive” each time. In addition, the Potency result in [8] is “inactive”. Moreover, in assay [2], the Potency is 21.1 µM (active) and 13.6 µM (active) and 17.2 µM (active). In assay [7], the call was inactive.

On to `O=P(O)(O)O`, for which the Potency result in assay [9], in assay [4], in [5], in [6] and in [8] was “inactive” in each case. In addition, the compound was called inactive in assay [7].

On to `COC(=O)C1=C(C)NC(C)=C(C(=O)OCCN(C)Cc2ccccc2)C1c1cccc([N+](=O)[O-])c1` (stereo unspecified), for which the Potency entry in assay [1], in assay [5], in assay [6] and in [8] was “inactive” throughout. In assay [4], the Potency was 18.8 µM (active). Moreover, the result in assay [7] was inactive.

`CC(=O)O[C@]1(C(C)=O)CC[C@H]2[C@@H]3C=C(Cl)C4=CC(=O)[C@@H]5C[C@@H]5[C@]4(C)[C@H]3CC[C@@]21C`: the Potency result in assay [2], in [3], in assay [5], in assay [6] and in assay [8] was “inactive” throughout. The Potency in assay [4] is 30.6 µM (active). In addition, in assay [7], the compound was called inactive.

Turning to `CCCCCCCCCC(=O)OC`, the Potency entry in assay [1], in assay [2], in assay [4], in assay [5], in [6] and in assay [8] was “inactive” each time. Besides, in [7], the compound was classed as inactive.
